High-throughput results (PubChem BioAssay)
Most compounds without a hit are left out; they make up all but 28% or so of the library.
CYP2C19 inh = human CYP2C19 inhibition. P33261. CYP2C19 Supersomes, luciferin-H EGE luminescence, 30 min. inhibition, % at 5 µM. 21% of 96,000 active. AID 778;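 active = CYP2C19 inhibition above a set limit at 5 µM in the primary screen, cut at about 50% in these data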;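 also: plate controls were negative control wells for no effect and 2.5 mM tranylcypromine positive control for full effect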
Mac1 fbg inh = blocks human CD11b/CD18 adhesion to fibrinogen | K562 CD11b/CD18 adhesion to fibrinogen, ATPlite luminescence; Mn2+ added to activate the integrin | inhibition, % at 10 µM | 0.54% of 93,000 active | AID 1497;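 active = primary inhibition of 50% or more at 10 µM, then 40% or more on retest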
Target sequence (P05107 whole entry, looked up, other chains not shown): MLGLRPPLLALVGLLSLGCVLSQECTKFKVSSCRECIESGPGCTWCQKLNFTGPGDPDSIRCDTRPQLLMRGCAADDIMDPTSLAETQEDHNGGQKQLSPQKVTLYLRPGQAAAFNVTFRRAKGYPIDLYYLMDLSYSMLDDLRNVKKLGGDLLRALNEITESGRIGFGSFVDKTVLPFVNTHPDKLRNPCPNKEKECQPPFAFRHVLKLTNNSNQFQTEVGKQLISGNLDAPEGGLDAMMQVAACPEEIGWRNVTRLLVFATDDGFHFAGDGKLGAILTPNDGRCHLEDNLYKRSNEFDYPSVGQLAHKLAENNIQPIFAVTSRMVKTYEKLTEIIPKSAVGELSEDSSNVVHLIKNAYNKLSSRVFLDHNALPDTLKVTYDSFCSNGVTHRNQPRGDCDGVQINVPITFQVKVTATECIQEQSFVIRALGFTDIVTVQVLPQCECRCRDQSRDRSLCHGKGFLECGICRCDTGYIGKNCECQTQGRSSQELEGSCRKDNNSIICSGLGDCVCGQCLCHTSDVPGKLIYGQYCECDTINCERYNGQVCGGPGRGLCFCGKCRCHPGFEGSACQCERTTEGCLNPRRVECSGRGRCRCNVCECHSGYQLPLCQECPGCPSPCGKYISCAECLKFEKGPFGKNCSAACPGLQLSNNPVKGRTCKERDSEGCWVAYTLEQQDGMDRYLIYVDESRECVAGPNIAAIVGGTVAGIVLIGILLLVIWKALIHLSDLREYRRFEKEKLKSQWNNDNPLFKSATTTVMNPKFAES
CYP2C19 act = cytochrome P450 2C19 (human) activation | P33261 | recombinant CYP2C19, luciferin-H EGE luminescence; active compounds read high; 0 = fully inhibited enzyme, 1 = untreated enzyme | activation factor at 5 µM | 96,000 tested, under 10 active;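 active = activation factor of at least 2 at 5 µM in the primary screen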;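 also: 0 = wells with 2.5 mM tranylcypromine and 1 = vehicle-only wells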
CD11b adhes enh = increases human CD11b/CD18 adhesion to fibrinogen | P05107+P11215 | K562 CD11b/CD18 adhesion to fibrinogen, ATPlite luminescence | activation, % at 10 µM | 0.07% of 93,000 active | AID 1499;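 active = 10 µM primary screen giving 50% or more activity, confirmed by 40% or more on retest at that dose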
CYP2C9 activ = activators of human CYP2C9; P11712; 1.4% of 96,000 active; recombinant CYP2C9, luciferin-H conversion, luminescence; active compounds read high; factor 1 = untreated enzyme, 0 = blocked; activation factor at 5 µM;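 active = activation factor of 2 or more for CYP2C9 at a 5 µM dose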;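 also: 0 = sulfaphenazole-blocked wells and 1 = vehicle-only wells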
CYP2C9 inhib = blocks human cytochrome P450 2C9; CYP2C9 Supersomes, luciferin-H conversion, luminescence; 20% of 96,000 active; inhibition, % at 5 µM; P11712; AID 777;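 active = blocking of liver enzyme CYP2C9 beyond about 50% at 5 µM, limit read from the data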
Starred values were filed as active, the others as inactive; / = no result shown.

SMILES	CYP2C19 inh	Mac1 fbg inh	CYP2C19 act	CD11b adhes enh	CYP2C9 activ	CYP2C9 inhib
Cc1c(C(N)=O)sc2ncn(CC(=O)OC(C)C)c(=O)c12	4	0	1	-2	0.9	8
COc1ccc(-c2nc3n(n2)C(c2ccccc2Cl)C(C(N)=O)=C(C)N3)cc1 (stereo not drawn)	53*	-13	0.5	-5	0.8	15
Clc1ccc(-c2cc(-c3nnc4n3CCCCC4)c3ccccc3n2)cc1	/	15	/	8	/	/
Cc1cccc2cc(CN(CCc3ccccc3)C(=O)N3CCOCC3)c3nnnn3c12	38	-2	0.6	-5	0.5	46
O=C(Nc1nc2c(c(=O)[nH]1)CCCC2)C1CC1	-17	-8	1.2	-4	1	0
COCCn1cnnc1SCC(=O)c1ccc(S(=O)(=O)N2CCCC2)cc1	57*	-7	0.4	5	0.5	49
COc1cc(-c2nnc(SC(C)C(=O)Nc3c(C)n(C)n(-c4ccccc4)c3=O)o2)cc(OC)c1OC (stereo not drawn)	5	-3	1	2	0.7	26
Nc1nonc1-c1nc2ccccc2n1CC(=O)N/N=C\c1ccc(-c2ccc(Cl)cc2)o1	-10	/	1.1	/	1	-1
COC(=O)c1[nH]c2ccccc2c1NC(=O)CN1CCN(C/C=C/c2ccccc2)CC1	74*	32	0.3	-4	0.1	86*
Cc1c(NC(=O)c2ccccc2NS(=O)(=O)c2ccc(F)cc2)c(=O)n(-c2ccccc2)n1C	25	-7	0.8	-6	0.5	52*
CCCCn1c(CN2CCN(c3cccc(Cl)c3)CC2)nc2c1c(=O)n(C)c(=O)n2C	56*	90	0.4	-12	0.1	85*
COC(=O)c1onc(C(=O)c2ccccc2)c1C(=O)OC	62*	-16	0.4	3	0.5	51*
C=CCSC1=C(C#N)C2(CCCCC2)C(C#N)C(=O)N1 (stereo not drawn)	58*	-11	0.4	-2	0.2	83*
Oc1cccc2ccc[n+](CC(O)Cn3c4ccccc4c4ccccc43)c12 (stereo not drawn)	/	30	/	-3	/	/
Cc1nn(C)cc1C(=O)Nc1cc(Oc2ccc(Cl)cc2)cc([N+](=O)[O-])c1	-15	23	1.2	-6	0.5	52*
Cc1ccsc1C1Nc2ccc3ncccc3c2C2=C1C(=O)CC(C)(C)C2 (stereo not drawn)	98*	-17	0	0	0.2	80*
CCOc1ccccc1C1CC(=O)Nc2cc3c(cc21)OCCO3 (stereo not drawn)	54*	34	0.5	-7	0.3	69*
CNC(=O)NC(=O)CSc1nc2ccccc2n1CCOC	7	-17	0.9	-4	0.8	19
CN(CC(=O)Nc1ccc2c(c1)OCCO2)S(=O)(=O)c1cccc2cccnc12	78*	-6	0.2	-3	0.1	94*
O=C1CC(=O)CC(c2ccco2)C1	47	-14	0.5	-3	0.6	44
O=C(CSc1nc2ccccc2c(=O)n1Cc1ccc(C(=O)NC2CC2)cc1)NCc1ccco1	35	-38	0.7	-3	0.5	53*
N#Cc1cnn(Cc2ccc(Cl)cc2)c1N	55*	-32	0.5	2	0.9	6
COc1ccc(NC(=O)CN2CCCN(S(=O)(=O)c3ccc(F)cc3)CC2)cc1	89*	2	0.1	-2	0.5	53*
COc1cc2c(cc1OC)C(C)N(C(=O)c1cc3ccccc3o1)CC2 (stereo not drawn)	42	/	0.6	/	0.7	33
Cc1ccc(S(=O)(=O)NCCn2c(C)cc3ccccc32)cc1	67*	/	0.3	/	0.3	68*
SMILES	CYP2C19 inh	Mac1 fbg inh	CYP2C19 act	CD11b adhes enh	CYP2C9 activ	CYP2C9 inhib
CCOC(=O)CC1=CC(C)(CC(=O)OCC)C(C#N)(C#N)C(N)=C1C#N (stereo not drawn)	21	0	0.8	-2	0.2	79*
CCc1nnc(NC(=O)C(=O)NCCOC(=O)c2ccccc2)s1	22	4	0.8	0	0.7	35
CC1=C(C(=O)OC(C)C)C(c2coc3ccccc3c2=O)C2=C(CCCC2=O)N1 (stereo not drawn)	46	-7	0.5	0	0.4	62*
CCN(CC)CCNC(=O)c1c(C)oc2cc(Br)c(OC)cc12	12	-9	0.9	0	0.7	28
Cc1cccc(NC(=S)Nc2ccc(N3CCOCC3)cc2)c1C	/	7	/	-1	/	/
O=C(C1CCN(S(=O)(=O)N2CCC3(CC2)OCCO3)CC1)N1CCC(Cc2ccccc2)CC1	58*	/	0.4	/	0.2	76*
CC1CN(Cc2ccc(C#N)cc2Cl)CC(C)O1 (stereo not drawn)	-3	6	1	-1	1	1
c1ccc(-c2nnc(CN3CCCc4ccccc43)o2)cc1	78*	12	0.2	1	0.2	76*
COc1cccc(C2C(C(=O)OCc3ccccc3)=C(C)Nc3ncnn32)c1OC (stereo not drawn)	64*	-4	0.4	-1	0.9	10
COc1ccccc1CNC(=O)N[C@@H](Cc1ccccc1)C(=O)O	70*	-30	0.3	-2	0.8	21
N#Cc1cccc(-n2nnnc2-c2ccccn2)c1	9	2	0.9	-2	0.9	8
CCC(C)NC(=O)c1ccccc1NS(=O)(=O)c1ccc(OC)c(OC)c1 (stereo not drawn)	80*	-1	0.2	1	1.4	-35
Cc1cc(C)n2ncc(C(=O)Nc3ccc4c(c3)OCO4)c2n1	37	-28	0.6	7	0.3	74*
O=C(NCc1ccc2c(c1)OCO2)c1cnc2ccccn2c1=O	66*	-27	0.3	-1	1.4	-39
Cc1ccc(S(=O)(=O)C2(C(=O)Nc3cccnc3)CC2)cc1	56*	-6	0.4	-4	0.7	32
Cc1nc(CCNC(=O)Cc2ccc(F)cc2)cs1	34	-17	0.7	1	0.8	16
CCOC(=O)N1CCN(C(=O)c2ccccc2CCc2ccccc2)CC1	77*	-16	0.2	0	0.1	87*
Cc1ccc(NC(=O)CSc2ncc(-c3ccccc3)n2C(=O)c2ccccc2)cc1	69*	/	0.3	/	0.4	59*
CC12CC(NC(=O)N1c1cccc(C(=O)N3CCN(c4ccccc4F)CC3)c1)c1ccccc1O2 (stereo not drawn)	44	3	0.6	2	0.2	79*
CCCc1ncc(C(=O)c2ccc(OC)cc2)n1C	49	3	0.5	-1	1.3	-27
Clc1ccc(CN2CCCCCCC2)cc1Cl	85*	2	0.2	-2	1.1	-6
COc1ccc(C(=O)Nc2cccc(N(C)S(C)(=O)=O)c2)cc1OC	34	0	0.7	-1	0.8	24
Cc1cc(C)c(S(=O)(=O)c2ccccc2)c(N(C)C)n1	64*	10	0.4	-7	0.6	42
CC(CCc1ccccc1)NS(=O)(=O)c1ccccc1 (stereo not drawn)	55*	/	0.5	/	0.3	75*
CCOC(=O)C1=C(CNCCc2ccc(Cl)cc2)NC(=O)NC1c1ccc2c(c1)OCO2 (stereo not drawn)	86*	-30	0.1	-1	0.1	89*
COc1ccc(C(=O)Cn2c(N3CCOCC3)nc3ccccc32)cc1OC	-16	52	1.2	-2	1.1	-6
C/C(=N\NC(=O)c1cccc(S(=O)(=O)Nc2ccccc2Cl)c1)c1ccc(-n2ccnc2)cc1	99*	12	0	1	0	100*
CCCC(=O)NCCc1ccc(F)cc1	30	-1	0.7	-6	0.9	9
CCc1ccc(-c2cc(C(=O)NN3CCOCC3)c3ccccc3n2)cc1	10	2	0.9	-7	0.5	54*
